Measured potencies and affinities stand elsewhere. Records with an inconclusive call do not appear. Active and inactive are the calls of the source.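 How the source made its calls: active means every test run shows a luminescence drop with half-maximal concentration at most twice the top tested dose; inconclusive means test runs disagree, weak flat response, or unreliable curve fit; inactive means the rest.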
Assay: mouse fibroblast viability loss – cell-based, dry powder samples, cytotoxicity control, dose response (AID 651844)
Conditions: NIH/3T3 viability, CellTiter-Glo ATP luminescence, 90 h; series mostly up to 16 µM

Compound | outcome
CC(C)N1C[C@H](C)[C@@H](CN(C)C(=O)OC(C)(C)C)Oc2c(NC(=O)c3cccnc3)cccc2C1=O | inactive
C[C@@H]1CN([C@@H](C)CO)C(=O)c2cccc(NC(=O)c3ccncc3)c2O[C@H]1CN(C)Cc1ccncc1 | inactive
CC(C)N1C[C@H](C)[C@@H](CN(C)Cc2ccccc2Cl)Oc2c(NC(=O)c3ccncc3)cccc2C1=O | inactive
CC(C)N1C[C@@H](C)[C@H](CN(C)Cc2ccc(Oc3ccccc3)cc2)Oc2c(cccc2N(C)C(=O)c2ccncc2)C1=O | inactive
CC(C)N1C[C@H](C)[C@@H](CN(C)C(=O)OC(C)(C)C)Oc2c(NC(=O)c3ccccn3)cccc2C1=O | inactive
C[C@H]1CN([C@@H](C)CO)C(=O)c2cccc(NC(=O)c3ccncc3)c2O[C@@H]1CN(C)Cc1ccc(C(=O)O)cc1 | inactive
C[C@H]1CN([C@@H](C)CO)C(=O)c2cccc(NC(=O)c3ccncc3)c2O[C@@H]1CN(C)Cc1ccc(C(F)(F)F)cc1 | inactive
C[C@H]1CN([C@@H](C)CO)C(=O)c2cccc(NC(=O)c3ccncc3)c2O[C@@H]1CN(C)Cc1ccc2c(c1)OCO2 | inactive
CC(C)N1C[C@H](C)[C@@H](CN(C)C(=O)OC(C)(C)C)Oc2c(C(=O)Nc3ccncc3)cccc2C1=O | inactive
CNC[C@H]1Oc2c(NC(=O)c3ccccc3)cccc2C(=O)N(C(C)C)C[C@@H]1C | inactive
C[C@H]1CN([C@@H](C)CO)C(=O)c2cccc(NC(=O)c3ccncc3)c2O[C@@H]1CN(C)Cc1ccncc1 | inactive
C[C@@H]1CN([C@@H](C)CO)C(=O)c2cccc(NC(=O)c3ccncc3)c2O[C@H]1CN(C)Cc1ccc(C(=O)O)cc1 | inactive
CC(C)N(C)C(=O)c1cccc(NC(=O)c2ccncc2)c1OCCCN(C)Cc1ccc(Cl)cc1 | inactive
COc1ccc(CN(C)C[C@H]2Oc3c(NC(=O)c4ccncc4)cccc3C(=O)N([C@@H](C)CO)C[C@@H]2C)cc1 | inactive
C[C@H]1CN([C@@H](C)CO)C(=O)c2cccc(NC(=O)c3ccncc3)c2O[C@@H]1CN(C)Cc1ccccc1 | inactive
C[C@@H]1CN([C@@H](C)CO)C(=O)c2cccc(NC(=O)c3ccncc3)c2O[C@@H]1CN(C)Cc1ccc(Oc2ccccc2)cc1 | inactive
CC(C)N1C[C@H](C)[C@@H](CN(C)Cc2ccc(Oc3ccccc3)cc2)Oc2c(NC(=O)c3ccccn3)cccc2C1=O | inactive

Compound | outcome
CC(C)N1C[C@H](C)[C@@H](CN(C)C(=O)OC(C)(C)C)Oc2c(C#N)cccc2C1=O | inactive
CC(C)N(C)C(=O)c1cccc(NC(=O)c2ccncc2)c1OCCCN(C)C(=O)OC(C)(C)C | inactive
CC(C)N1C[C@H](C)[C@@H](CN(C)Cc2ccc(Cl)cc2)Oc2c(NC(=O)c3ccncc3)cccc2C1=O | inactive
C[C@H]1CN([C@@H](C)CO)C(=O)c2cccc(NC(=O)c3ccncc3)c2O[C@@H]1CN(C)Cc1ccc(C(=O)Nc2ccccc2N)cc1 | inactive
CC(C)N1C[C@H](C)[C@@H](CN(C)Cc2cccc(Cl)c2)Oc2c(NC(=O)c3ccncc3)cccc2C1=O | inactive
CC(C)N1C[C@H](C)[C@@H](CN(C)CC2CCOCC2)Oc2c(NC(=O)c3ccncc3)cccc2C1=O | inactive
CNC[C@@H]1Oc2c(NC(=O)c3ccncc3)cccc2C(=O)N(C(C)C)C[C@H]1C | inactive
C[C@@H]1CN([C@H](C)CO)C(=O)c2cccc(NC(=O)c3ccncc3)c2O[C@H]1CN(C)Cc1ccc2c(c1)OCO2 | inactive
CC(C)N1C[C@H](C)[C@@H](CN(C)Cc2ccccc2)Oc2c(NC(=O)c3ccncc3)cccc2C1=O | inactive
C[C@@H]1CN([C@@H](C)CO)C(=O)c2cccc(NC(=O)c3ccncc3)c2O[C@H]1CN(C)Cc1cccc(Cl)c1 | inactive
CC(C)N1C[C@H](C)[C@@H](CN(C)Cc2ccc(Oc3ccccc3)cc2)Oc2c(NC(=O)c3ccccc3)cccc2C1=O | inactive
CC(C)N1C[C@H](C)[C@@H](CN(C)C(=O)OC(C)(C)C)Oc2c(NC(=O)c3ccccc3)cccc2C1=O | inactive
CC(C)N1C[C@H](C)[C@@H](CN(C)Cc2ccc(Oc3ccccc3)cc2)Oc2c(NC(=O)c3cccnc3)cccc2C1=O | inactive
CC(C)N1C[C@H](C)[C@@H](CN(C)C(=O)OC(C)(C)C)Oc2c(C(=O)O)cccc2C1=O | inactive
CC(C)N1C[C@H](C)[C@@H](CN(C)C(=O)OC(C)(C)C)Oc2c(NC(=O)c3ccncc3)cccc2C1=O | inactive
CCCn1ncc(CN(C)C[C@H]2Oc3c(NC(=O)c4ccncc4)cccc3C(=O)N(C(C)C)C[C@@H]2C)c1C | inactive

Reference: PubChem BioAssay AID651844 (Broad Institute, 2012)
